Inconclusive results are not listed. Values without a mark were called inactive. Calls of active or inactive are those of the source. Calls come from the whole dose curve; as a rule, active = well fitted cell-killing curve with a large enough effect in the repeat runs; inconclusive = weak or mixed curves, or effect the other way; inactive = flat fitted curve, though single readings scatter.
Test: qHTS assay to identify small molecule agonists of the TGF-beta/Smad signaling pathway - cell viability counter screen (AID 1346829); note: nearly all actives have a fitted effect of over 45% in size; for activity change, negative = cytotoxicity: top concentration of the series differs between compounds
Details: SBE-bla HEK293T viability, CellTiter-Glo luminescence, 5 h; series mostly up to 76.8 µM; activity change, negative = cytotoxicity: at the top concentration
Excerpt: National Center for Advancing Translational Sciences [NCATS]
NIH Chemical Genomics Center [NCGC]
U.S. Environmental Protection Agency [EPA]
National Institutes of Environmental Health Sciences [NIEHS]
National Toxicology Program [NTP]
U.S. Food and Drug Administration [FDA]
Transforming growth factor beta (TGF-beta) superfamily consists of a large number of structurally related dimeric proteins that act as hormones or local mediators in regulating a wide range of biological functions. This superfamily includes TGF-betas themselves, the bone morphogenetic proteins (BMPs) and the activins. These ligands induce oligomerization of serine/threonine receptor kinases and phosphorylate the cytoplasmic signaling molecules of Smad protein family. CellSensor SBE-bla HEK 293T cell line (Life Technologies, Carlsbad, CA), responsive to TGF-beta was used to screen Tox21 10K compound library for identification of agonists/antagonists of the Smad signaling pathway. This cell line contains a beta-lactamase reporter gene under control of the Smad binding element (SBE) stably integrated into HEK 293T cells. Also cytotoxicity of the compounds was tested in parallel by measuring the cell viability using CellTiter-Glo assay system in the same wells.
Tox21 Assay Protocol Summary:
SBE-bla HEK 293T cells were dispensed at 4,000/well in 6 uL of assay medium into black wall/clear-bottom 1536-well plates using a Multidrop Combi (ThermoFisher Scientific, Waltham, MA) dispenser. After the assay plates were incubated at 37 C and 5% CO2 for an overnight, 23 nL of compounds dissolved in DMSO, positive controls or DMSO only was transferred to the assay plate by a Pintool station (Kalypsys, San Diego, CA). The assay plates were incubated at 37 C and 5% CO2 for 5 hr. One uL of LiveBLAzer B/G FRET substrate (Life Technologies) was added using a Flying Reagent Dispenser (FRD, Aurora Discovery, San Diego, CA) and the plates were incubated at room temperature for 2 hr. Fluorescence intensity (405 nm excitation, 460 nm and 530 nm emissions) was measured using an Envision plate reader (PerkinElmer, Shelton, CT). For cytotoxicity read, 4 uL of CellTiter-Glo reagent (Promega Corporation, Madison, WI) was added to each well of the assay plates using FRD. After 30min incubation at room temperature, the luminescence intensity was measured using ViewLux plate reader (PerkinElmer).
% is set by controls: 0 for no effect and ±100 for the full control effect; potency is the fitted concentration of half-maximal effect.

Structure (SMILES) | activity change, negative = cytotoxicity | Potency
CCc1cccc(C)c1N(C(=O)C(=O)O)C(C)COC (stereo not given) | -8.73% | –
O=C(CCN1CCC(c2ccccc2)C1)c1ccc2c(c1)OCCO2 (stereo not given) | -1.12% [at 35.3 µM] | –
O=[N+]([O-])c1ccc(O)c2ncccc12 | -10.2% [at 35.3 µM] | –
Nc1cc([N+](=O)[O-])ccc1Cl | -4.13% | –
Nc1c(Br)cc([N+](=O)[O-])cc1Br | -3.83% | –
N#Cc1ccc(C/C(=N/NC(=O)Nc2ccc(OC(F)(F)F)cc2)c2cccc(C(F)(F)F)c2)cc1 | 35.5% | –
Cc1cccc2c1ccc1ccccc12 | -5.67% | –
Oc1ccc2c(c1)CCC2 | -2% | –
CCCCCCCCCCCC(=O)Cl | 0.787% | –
CSc1nnc(C(C)(C)C)c(=O)[nH]1 | -7.49% | –
CCc1cccc(C)c1N(C(=O)CS(=O)(=O)O)C(C)COC (stereo not given) | -0.428% | –
CCSCC | -3.58% | –
C1CCSC1 | 2.71% | –
CCCCCCCCCCCCCCCCC(C(=O)O)C(O)(CC(=O)O)C(=O)O (stereo not given) | -5.53% [at 35.3 µM] | –
CCCCCCCCCCCCN1CCCC1=O | -26.5% | –
CCN(CC)c1ccc(N=Nc2ccccc2)cc1 | -33.9% | –
O=C(O)C[C@H](O)C[C@H](O)/C=C/c1c(C2CC2)nc2ccccc2c1-c1ccc(F)cc1 | 3.76% [at 15.8 µM] | –
CC(C)(C)c1cc(CCC(=O)OCCSCCOC(=O)CCc2cc(C(C)(C)C)c(O)c(C(C)(C)C)c2)cc(C(C)(C)C)c1O | 1.18% [at 35.3 µM] | –
O=S(=O)(c1ccc(OCc2ccccc2)cc1)c1ccccc1O | -3.67% | –
CCCCCc1ccc(O)cc1 | -16.3% | –

Structure (SMILES) | activity change, negative = cytotoxicity | Potency
O=C1OC(O)C(C(Cl)Cl)=C1Cl (stereo not given) | -10.6% | –
C=Cc1ccncc1 | 7.81% | –
CCCCNc1ccc(NCCCC)c2c1C(=O)c1ccccc1C2=O | 2.74% [at 15.8 µM] | –
Cc1ccc(S(=O)(=O)C(I)I)cc1 | – | 49 µM (active)
CC(C)=CCC[C@H](C)CC=O | -13.6% | –
c1ccc(-c2ccc(C(c3ccccc3)n3ccnc3)cc2)cc1 (stereo not given) | -17.1% [at 35.3 µM] | –
CCCC(=O)c1cc(O)c(O)cc1O | 0.203% | –
CCN(CC)c1ccc(C=O)c(O)c1 | 20% | –
C/C(=N\[Si](C)(C)C)O[Si](C)(C)C | 0.645% | –
C=COCCCC | 3.29% | –
COc1cccc(-c2ccc(/C=C\CN3CCCCCC3)cc2Cl)c1 | -18.6% | –
N#Cc1nc(Cl)c(Cl)c(Cl)c1Cl | 4.26% | –
c1ccc(-c2ccccc2-c2ccccc2)cc1 | -18% | –
Nc1ccc(F)c([N+](=O)[O-])c1 | 5.06% | –
CC(C)=NNC(N)=S | -0.0805% | –
Nc1cc([N+](=O)[O-])cc(Cl)c1O | -8.26% | –
C1=CCCC1 | -4.93% | –
O=C1OCc2ccccc21 | 2.61% | –
N#CCCOCCC#N | -12.4% | –
CCOc1nc(F)cc2nc(S(=O)(=O)Nc3c(Cl)cccc3C(=O)OC)nn12 | -2.1% | –
